Laboratory results: PubChem BioAssay
Activity calls are given as the source filed them. Unless noted, how the calls were made is not given here.

Key:
[1] = system: XIP peptide (Xip251-270) binding; assay: XIP fragment 251-270 binding compounds – biochemical, small-molecule microarray, fluorescence 635/667 nm, 0.1 µg/mL protein, primary screen (AID 1182); conditions: fluorescent protein binding, 635 nm, higher = more signal, called active from +8 up or from −8 down
XIP peptide (Xip251-270) = assay: compounds binding XIP fragment 251-270 – biochemical, small-molecule microarray, fluorescence 635/667 nm, 0.5 µg/mL protein, primary screen (AID 1183); conditions: fluorescence 635 nm, higher = more signal
[2] = blood-stage malaria parasite viability loss – strain 3D7, DAPI fluorescence, 100 nL, primary screen (AID 1184);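 further: parasites grown inside human red blood cells in medium with human serum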; conditions: P. falciparum 3D7 growth, 3 d, higher = more signal
[3] = biological target: Homeobox protein Hox-A13 (Mus musculus) (UniProt Q62424); assay: disruptors of Hoxa13 oligonucleotide interaction – biochemical, fluorescence polarization, labeled oligonucleotide, primary screen (AID 1185); conditions: Hoxa13:DNA binding, 15 min, higher = more signal, called active from +8 up or from −8 down
[4] = blockers of DNA damage checkpoint Chk1 activation – imaging, HeLa, hydroxyurea, phospho-Chk1 antibody, percent positive cells, primary screen (AID 1186); conditions: hydroxyurea-induced phospho-Chk1 immunofluorescence imaging, higher = more signal
[5] = blockers of DNA damage checkpoint Chk1 activation – imaging, HeLa, hydroxyurea, phospho-Chk1 nuclear intensity, primary screen (AID 1187); conditions: hydroxyurea-induced phospho-Chk1 immunofluorescence imaging, higher = more signal

Chain of Homeobox protein Hox-A13 (Mus musculus) (Q62424 whole entry, looked up): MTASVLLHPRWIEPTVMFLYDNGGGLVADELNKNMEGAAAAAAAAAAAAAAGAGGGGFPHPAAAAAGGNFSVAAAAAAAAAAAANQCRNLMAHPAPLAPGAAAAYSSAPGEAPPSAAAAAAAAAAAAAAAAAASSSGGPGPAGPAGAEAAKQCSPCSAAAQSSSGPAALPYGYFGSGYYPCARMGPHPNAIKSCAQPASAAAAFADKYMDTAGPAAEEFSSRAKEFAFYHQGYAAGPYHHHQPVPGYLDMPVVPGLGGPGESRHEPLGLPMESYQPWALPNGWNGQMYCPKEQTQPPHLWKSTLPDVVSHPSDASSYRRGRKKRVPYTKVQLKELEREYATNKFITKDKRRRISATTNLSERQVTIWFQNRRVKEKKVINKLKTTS

In the case of `COc1ccc([Si](C)(C)[C@H]2[C@H](CCO)O[C@@]3(C(=O)N(Cc4ccc(N(C=O)c5ccccc5)cc4)c4ccccc43)[C@@H]2C)cc1`, the composite z-score [1] is reported as 0.381 (inactive), the composite z-score (XIP peptide (Xip251-270)) is reported as 0.282 and the z-score [2] is reported as -1.93. The z-score [3] was -0.824 (inactive), the z-score [4] was 1.27 (inactive) and the z-score [5] was -0.123 (inactive).

For `CC(C)C[C@@H]1NC(=O)[C@H](C(C)C)NC(=O)[C@@]23C(=O)N[C@@H](Cc4ccccc4)C2[C@H](C)[C@@]2(C)O[C@H]2C3/C=C/CC/C=C/CNC1=O` (some centres not stated), the composite z-score [1] was 0.758 (inactive), the composite z-score (XIP peptide (Xip251-270)) was 0.607 and the z-score [2] was -1.4. For the same molecule, the z-score [3] was -6.99 (inactive), the z-score [4] was 0.0132 (inactive) and the z-score [5] was 0.432 (inactive).

For `CCOC(=O)C[C@H]1[C@H](OC(=O)c2ccc(C(=O)c3ccccc3)cc2)[C@@H](NC(=O)CC(C)C)c2cc(OCCCO)ccc2N1C(=O)c1ccc2ccccc2n1`, the composite z-score [1] was 1.24 (inactive), the composite z-score (XIP peptide (Xip251-270)) was 0.642 and the z-score [2] was -0.057. For the same molecule, the z-score [3] was -2.72 (inactive), the z-score [4] was -0.776 (inactive) and the z-score [5] was -0.687 (inactive).

With `CC(C)N1C(=O)C[C@@](C(=O)NCC(F)(F)F)(c2ccc([N+](=O)[O-])cc2)[C@H]1c1ccc(CO)cc1` the composite z-score [1] was 0.0334 (inactive), the composite z-score (XIP peptide (Xip251-270)) was 0.202 and the z-score [2] was -1.38. For the same molecule, the z-score [3] was -2.67 (inactive), the z-score [4] was -0.317 (inactive) and the z-score [5] was -0.273 (inactive).

With `C=CC(=C)[C@H]1Oc2ccccc2S(=O)(=O)N2CCC[C@@H]12` the composite z-score [1] was 0.323 (inactive), the composite z-score (XIP peptide (Xip251-270)) was -0.253 and the z-score [2] was -0.0753. For the same molecule, the z-score [3] was -1.9 (inactive), the z-score [4] was 0.142 (inactive) and the z-score [5] was 0.342 (inactive).

With `COc1ccc(C#Cc2ccc3c(c2)[C@]2(C(=O)N3)[C@H](C(=O)NC[C@H](O)c3ccccc3)[C@H]3C(=O)O[C@H](c4ccccc4)[C@H](c4ccccc4)N3[C@@H]2c2ccc(O)cc2)cc1` the composite z-score [1] was 0.627 (inactive), the composite z-score (XIP peptide (Xip251-270)) was 0.624 and the z-score [2] was -0.0029. The z-score [3] was -0.752 (inactive), the z-score [4] was -0.371 (inactive) and the z-score [5] was -0.628 (inactive).

For `CCOC(=O)C[C@H]1[C@H](OC(=O)c2ccc(C(=O)c3ccccc3)cc2)[C@@H](NC(=O)c2ccc3ccccc3c2)c2cc(OCCCO)ccc2N1C(=O)Cc1ccc(OC)cc1`, the composite z-score [1] was 0.135 (inactive), the composite z-score (XIP peptide (Xip251-270)) was -0.011 and the z-score [2] was -1.06. For the same molecule, the z-score [3] was -1.59 (inactive), the z-score [4] was -0.0477 (inactive) and the z-score [5] was -0.0525 (inactive).

With `COC(=O)[C@@]1(Cc2ccc(OC)cc2)[C@H]2c3cc(C(=O)N(C)C)n(Cc4ccc(S(C)(=O)=O)cc4)c3C[C@H]2CN1C(=O)c1ccccc1` the composite z-score [1] was 1.64 (inactive), the composite z-score (XIP peptide (Xip251-270)) was 0.233 and the z-score [2] was -0.0665. For the same molecule, the z-score [3] was -5.38 (inactive), the z-score [4] was -0.907 (inactive) and the z-score [5] was -1.03 (inactive).

For `O=C1C2C=CC(C(O)Cc3ccccc3)N(n3cnnc3)C2C(=O)N1Cc1ccccc1` (configuration not stated), the composite z-score [1] was -0.139 (inactive), the composite z-score (XIP peptide (Xip251-270)) was 0.686 and the z-score [2] was -1.29. The z-score [3] was -3.18 (inactive), the z-score [4] was -0.179 (inactive) and the z-score [5] was -0.472 (inactive).

With `COC(=O)[C@@]1(CCS(=O)(=O)c2ccccc2)N=C(c2ccc(OCCCO)cc2)O[C@H]1c1ccccc1CN=[N+]=[N-]` the composite z-score [1] was 1.24 (inactive), the composite z-score (XIP peptide (Xip251-270)) was 0.769 and the z-score [2] was -2.07. The z-score [3] was -0.977 (inactive), the z-score [4] was -0.395 (inactive) and the z-score [5] was -0.74 (inactive).

In the case of `COC(=O)[C@H](Cc1ccccc1)N1CC2=C[C@@H](C3CC3)n3c(=O)n(C)c(=O)n3[C@H]2[C@@H]1[C@@H](O)Cc1ccccc1`, the composite z-score [1] is reported as 0.475 (inactive), the composite z-score (XIP peptide (Xip251-270)) is reported as 0.259 and the z-score [2] is reported as -0.863. The z-score [3] was -7.37 (inactive), the z-score [4] was 0.183 (inactive) and the z-score [5] was 1.5 (inactive).

With `NC(=O)NCC#Cc1ccc2c(c1)[C@]1(C(=O)N2)[C@H](c2ccc(O)cc2)N2[C@H](c3ccccc3)[C@H](c3ccccc3)OC(=O)[C@H]2[C@@H]1C(=O)O` the composite z-score [1] was -0.211 (inactive), the composite z-score (XIP peptide (Xip251-270)) was 0.157 and the z-score [2] was 0.431. For the same molecule, the z-score [3] was -5.27 (inactive), the z-score [4] was 0.123 (inactive) and the z-score [5] was 0.094 (inactive).

With `C=C(COC)C(=O)CC[C@@H](OC(C)=O)c1ccc(CO)o1` the composite z-score [1] was 0.861 (inactive), the composite z-score (XIP peptide (Xip251-270)) was -0.0256 and the z-score [2] was 0.216. The z-score [3] was -3.72 (inactive), the z-score [4] was 0.293 (inactive) and the z-score [5] was 0.384 (inactive).

In the case of `CC(C)(C)OC(=O)CC[C@]1(C(=O)N2CCOCC2)N=C(c2ccc(OCCCO)cc2)O[C@H]1c1ccccc1N=[N+]=[N-]`, the composite z-score [1] is reported as 0.472 (inactive), the composite z-score (XIP peptide (Xip251-270)) is reported as 0.472 and the z-score [2] is reported as -2.28. The z-score [3] was -5.38 (inactive), the z-score [4] was -0.112 (inactive) and the z-score [5] was 0.0839 (inactive).

For `CCCCN1CC=CC23O[C@@H]4C=CCCOC(=O)C4[C@H]2C(=O)N(CCCCCCO)[C@@H]3C1=O` (some centres not stated), the composite z-score [1] was 0.249 (inactive), the composite z-score (XIP peptide (Xip251-270)) was 0.847 and the z-score [2] was -0.35. The z-score [3] was -4.29 (inactive), the z-score [4] was 0.809 (inactive) and the z-score [5] was 0.79 (inactive).

With `CCC[C@@H]1C[C@@]1(CCC)[C@@H](NS(=O)(=O)c1cccc2cccnc12)c1ccc(Cl)cc1` the composite z-score [1] was 0.0535 (inactive), the composite z-score (XIP peptide (Xip251-270)) was -0.271 and the z-score [2] was -0.586. For the same molecule, the z-score [3] was -0.392 (inactive), the z-score [4] was 0.555 (inactive) and the z-score [5] was 0.618 (inactive).

With `O=C1O[C@H](c2ccccc2)[C@H](c2ccccc2)N2[C@H]1[C@@H](C(=O)N1CCCCCCC1)[C@]1(C(=O)Nc3ccc(C#CCCO)cc31)[C@H]2c1ccccc1OCCO` the composite z-score [1] was 9.51 (active), the composite z-score (XIP peptide (Xip251-270)) was 1.07 and the z-score [2] was -2.07. For the same molecule, the z-score [3] was 4.52 (inactive), the z-score [4] was 0.208 (inactive) and the z-score [5] was 0.259 (inactive).

With `Cc1ccc([C@@H]2C[C@@H](Sc3ccccc3)[C@H](C(=O)O)CN2S(=O)(=O)c2ccc(C)cc2)cc1` the composite z-score [1] was 0.571 (inactive), the composite z-score (XIP peptide (Xip251-270)) was 0.8 and the z-score [2] was -0.706. The z-score [3] was -7.26 (inactive), the z-score [4] was 0.57 (inactive) and the z-score [5] was 0.498 (inactive).

For `C=C(CC1([C@@H](NP(=O)(c2ccccc2)c2ccccc2)[C@H]2C[C@@H]2CCCC)CC1)c1ccccc1`, the composite z-score [1] was -0.0402 (inactive), the composite z-score (XIP peptide (Xip251-270)) was 0.143 and the z-score [2] was -0.548. The z-score [3] was -2.33 (inactive), the z-score [4] was 0.779 (inactive) and the z-score [5] was 1.12 (inactive).

With `COc1ccc([Si](C)(C)[C@H]2[C@H](CC(=O)N3Cc4ccccc4C[C@H]3CO)O[C@@]3(C(=O)N(Cc4cccc(N5CCC5=O)c4)c4ccccc43)[C@@H]2C)cc1` the composite z-score [1] was 0.177 (inactive), the composite z-score (XIP peptide (Xip251-270)) was 0.719 and the z-score [2] was -2.33. The z-score [3] was -2.97 (inactive), the z-score [4] was -0.227 (inactive) and the z-score [5] was -0.0325 (inactive).

With `CCCCC(CC)C(O)C1C=CC2C(=O)N(Cc3ccccc3)C(=O)C2N1n1cnnc1` (configuration not stated) the composite z-score [1] was 0.0978 (inactive), the composite z-score (XIP peptide (Xip251-270)) was 0.671 and the z-score [2] was -0.465. For the same molecule, the z-score [3] was -3.42 (inactive), the z-score [4] was 0.419 (inactive) and the z-score [5] was -0.454 (inactive).

With `COC(=O)[C@@]1(Cc2ccccc2)[C@H]2c3cc(C(=O)N(C)C)n(Cc4ccsc4Br)c3C[C@H]2CN1C(=O)c1ccccc1` the composite z-score [1] was 0.274 (inactive), the composite z-score (XIP peptide (Xip251-270)) was 0.116 and the z-score [2] was -1.51. The z-score [3] was -4.23 (inactive), the z-score [4] was 0.567 (inactive) and the z-score [5] was 0.0591 (inactive).

For `CC(C)C(O)C1C=CC2C(=O)NC(=O)C2N1Nc1ccc(Cl)cc1Cl` (configuration not stated), the composite z-score [1] was 0.471 (inactive), the composite z-score (XIP peptide (Xip251-270)) was -0.615 and the z-score [2] was 0.0359. The z-score [3] was -3.95 (inactive), the z-score [4] was 0.998 (inactive) and the z-score [5] was 0.237 (inactive).

For `COC(=O)[C@@]1(Cc2ccccc2)N=C(c2ccc(OCCCO)cc2)O[C@H]1c1ccccc1`, the composite z-score [1] was 1.16 (inactive), the composite z-score (XIP peptide (Xip251-270)) was 0.743 and the z-score [2] was -1.92. For the same molecule, the z-score [3] was -4.38 (inactive), the z-score [4] was -0.343 (inactive) and the z-score [5] was -0.094 (inactive).

In the case of `COC(=O)[C@@]1(Cc2ccc(OC)cc2)[C@H]2c3cc(C(=O)N4CCCC4)n(Cc4ccc(C)c(F)c4F)c3C[C@H]2CN1C(=O)c1ccccc1`, the composite z-score [1] is reported as 0.128 (inactive), the composite z-score (XIP peptide (Xip251-270)) is reported as 0.715 and the z-score [2] is reported as -1.12. The z-score [3] was -0.498 (inactive), the z-score [4] was -0.0213 (inactive) and the z-score [5] was -0.423 (inactive).

With `C=C(CCCC)C(=O)CC[C@@H](OC(=O)c1ccccc1-c1ccccc1C(=O)O)c1ccc(OCCO)cc1` the composite z-score [1] was 0.175 (inactive), the composite z-score (XIP peptide (Xip251-270)) was 0.602 and the z-score [2] was -2.46. The z-score [3] was -5.5 (inactive), the z-score [4] was 0.431 (inactive) and the z-score [5] was 0.362 (inactive).

With `COc1ccc(CCNC(=O)[C@@]2(Sc3ccc(C)cc3)CC(=O)N(C3Cc4ccccc4C3)[C@@H]2c2ccc(CO)cc2I)cc1` the composite z-score [1] was -0.0449 (inactive), the composite z-score (XIP peptide (Xip251-270)) was 0.81 and the z-score [2] was -0.725. For the same molecule, the z-score [3] was -2.4 (inactive), the z-score [4] was 0.136 (inactive) and the z-score [5] was 0.684 (inactive).
